Bioassay records deposited in PubChem BioAssay by National Center for Advancing Translational Sciences (NCATS).
An excerpt weighted towards active compounds, which were near 10% of everything screened.
ALDH1A1 inh – blocks purified human ALDH1A1 activity; 220,000 tested, 7.3% active; Potency, µM (series often up to 75.3 µM), for the others: at the highest dose activity, negative = inhibition, usual class: inhibitors; Purified ALDH1A1, NADH fluorescence, propionaldehyde substrate; P00352;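 note: potency is the fitted concentration of half-maximal effect; plate controls were no enzyme wells and a reference inhibitor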
Target sequence (P00352 whole entry, looked up): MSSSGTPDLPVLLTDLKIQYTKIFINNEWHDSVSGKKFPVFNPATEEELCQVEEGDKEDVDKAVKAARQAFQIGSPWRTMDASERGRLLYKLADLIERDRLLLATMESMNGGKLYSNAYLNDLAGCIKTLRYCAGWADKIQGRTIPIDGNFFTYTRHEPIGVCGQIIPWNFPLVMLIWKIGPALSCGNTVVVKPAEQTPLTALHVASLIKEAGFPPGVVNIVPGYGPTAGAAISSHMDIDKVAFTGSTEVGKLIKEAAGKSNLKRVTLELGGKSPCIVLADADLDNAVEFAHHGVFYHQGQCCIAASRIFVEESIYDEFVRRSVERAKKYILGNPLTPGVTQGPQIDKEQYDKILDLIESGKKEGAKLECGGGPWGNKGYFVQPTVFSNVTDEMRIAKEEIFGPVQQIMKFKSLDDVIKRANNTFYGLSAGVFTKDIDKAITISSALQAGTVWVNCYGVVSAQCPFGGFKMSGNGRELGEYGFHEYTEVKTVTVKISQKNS
IMPase cell inh – membrane-permeable compound that blocks inositol monophosphatase; 120,000 tested, under 10 active; AID 901; inhibition (IP1 accumulation), % at 46.1 µM; CHO-M1 cells, IP1 accumulation, HTRF TR-FRET ratio; active = well fitted curve in the direction sought with a large enough effect in the signal ratio, not every such curve was filed as active; inconclusive = small, poorly fitted or top-dose-only effect, or a change in a side signal; inactive = no such curve, though single readings can be large or run the other way; the % refers to the signal ratio;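 note: cells stimulated with carbachol in lithium chloride buffer; plate controls were DMSO basal wells for no effect and reference inhibitor wells for full effect; higher means more IMPase inhibition seen as more IP1 and lower FRET ratio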
Target sequence (P97697 whole entry, looked up): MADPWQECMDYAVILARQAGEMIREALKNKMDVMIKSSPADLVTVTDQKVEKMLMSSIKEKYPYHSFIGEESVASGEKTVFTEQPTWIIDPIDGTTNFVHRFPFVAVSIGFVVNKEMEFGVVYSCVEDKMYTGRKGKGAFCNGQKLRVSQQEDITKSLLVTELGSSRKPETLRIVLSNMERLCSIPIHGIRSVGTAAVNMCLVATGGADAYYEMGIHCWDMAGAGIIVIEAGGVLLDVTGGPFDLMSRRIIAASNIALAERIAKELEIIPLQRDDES
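Measured: the HTRF emission ratio (665/620 nm) plus the 620 nm donor channel, each fitted to the Hill equation to give AC50. Cells were CHO-M1 given compounds up to 46 uM and a 30 min carbachol stimulation at 37C.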
PNC inhibitor – perinucleolar compartment assembly inhibition. PC3M PTB-GFP, PNC prevalence imaging, 16 h; active compounds read low. activity change (PNC), negative = inhibition, % at 10 µM. 140,000 tested, 3.1% active. AID 2417;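 active = readout at or below -70, meaning at least 70% loss of cells showing the perinucleolar compartment, a nuclear body marking cancer cells; inconclusive = readout between -30 and a set limit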;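 note: plate controls were DMSO wells for no effect and camptothecin positive control wells for full effect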
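PC3M cells stably expressing PTB-GFP, 750–1000 cells/well, treated 16 h at 37 °C with compound (23 nl of library stock), in duplicate. After paraformaldehyde fixation and Hoechst stain, imaged at 20x; PNC prevalence scored by image analysis.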
LMNA splice mod – changes lamin A minigene splicing in HeLa cells | HeLa LMNA splicing GFP/RFP minigene ratio, 48 h | Potency, µM (series often up to 46.1 µM), for the others: at the highest dose ratio change, negative = inhibition, most hits filed as inhibitors | 200,000 tested, 0.01% active | AID 1487; active = well fitted inhibition curve with a large enough effect in the signal ratio, with a control signal flat, not every such curve was filed as active; inconclusive = small, poorly fitted or top-dose-only effect, or effect the other way, or a change in a side signal; the % refers to the signal ratio; note: potency is the fitted concentration of half-maximal effect
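S3 HeLa stable clones carrying a lamin A-EGFP splicing minigene plus DsRed2 were seeded at 600 cells/well in Opti-MEM with 2% FBS, pin-dosed and incubated 48 h at 37°C. Acumen cytometry (488 nm) gave the GFP/RFP total-intensity ratio.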
HPGD block – blocks human HPGD enzyme activity; P15428; purified HPGD, NADH fluorescence kinetic, PGE2 substrate; Potency, µM, inactives show at the top dose activity change, negative = inhibition, actives largely listed as inhibitors; 150,000 tested, 4.3% active; note: potency is the fitted concentration of half-maximal effect
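20 nM HPGD preincubated 15 min at room temperature with compound in 50 mM Tris-HCl pH 8, 0.01% Tween 20. Started with 1 mM NAD+ and 30 uM prostaglandin E2; NADH fluorescence (360/450 nm) read 5 times over 30-s intervals, last minus first.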
Luc counter – Kinase-Glo luciferase inhibition (counter-screen); Q27757; Kinase-Glo luciferase, ATP luminescence, 8 min; Potency, µM (doses to about 38.3 µM), for inactives: at the top dose activity change, negative = inhibition, usual class: inhibitors; 200,000 tested, 0.28% active; AID 1379; active = well fitted inhibition curve with a large enough effect; inconclusive = small, poorly fitted or top-dose-only effect; note: potency is the fitted concentration of half-maximal effect; nearly all actives have a fitted effect of over 60% in size
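Kinase-Glo luciferase light output from ATP and luciferin was measured with 10 uM ATP, within the enzyme's linear range. Buffer: 50 mM imidazole pH 7.2, 50 mM KCl, 7 mM MgCl2, 0.01% Tween 20, 0.05% BSA; luminescence read after 8 min at ambient temperature.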
Active calls of the source: *; ? = inconclusive; . = no result given; [ ] = dose if it differs, or a comment. Unless noted, calls come from the whole dose curve; as a rule, active = well fitted inhibition curve with a large enough effect (not every such curve was filed as active); inconclusive = small, poorly fitted or top-dose-only effect, or another doubt; inactive = no such curve, though single readings can be large or run the other way. Unless noted, % is set by controls: 0 for no effect and ±100 for the full control effect.

SMILES | ALDH1A1 inh | IMPase cell inh | PNC inhibitor | LMNA splice mod | HPGD block | Luc counter
O=C(CNC(=O)c1ccccc1F)OCc1cc(=O)n2ccsc2n1 | . | . | . | 7%[46 µM] | . | .
Cc1ccccc1CNC(=O)c1ccccc1C | 0% | -3 | -22 | 14% | ? | -6%
S=C(NCc1ccccc1Cl)NC1CCCC1 | 11% | . | -88* | ? | -26% | 1%
CCOc1cc(CNc2ccc3c(c2)CCC3)ccc1OC | 20µM* | -5 | 14 | 5% | -14% | 3%
CCn1c(C)c(C(C)=O)c(N2CCN(c3ccccc3)CC2)nc1=S | 11µM* | 16 | ? | 0% | -9% | 1%
CCCN(CC(=O)Nc1ccc(C(C)=O)cc1)CC(=O)Nc1ccccc1C | 14µM* | . | . | -5%[46 µM] | . | 0%
COc1ccc(NC(=O)N2CC[C@@]3(CCCN(C(=O)c4cccc(F)c4)C3)C2)cc1 | 18µM* | . | . | . | -10% | -1%
CC(=O)N1CCC2(CC1)CN(c1ccccn1)C2 | ? | . | . | . | ? | -3%
O=C1CC(N2CCN(c3ccc(F)cc3)CC2)C(=O)N1c1ccc2c(c1)OCO2 (centres undefined) | 19µM* | . | . | . | . | -1%
O=C(/C=C/c1cccc([N+](=O)[O-])c1)NCC1CCCO1 (centres undefined) | 14µM* | -16[1.84 µM] | 6 | -5% | 6.3µM* | 3%
Cc1ccc(OCC(=O)NC2CCCC2)c(C)c1 | 14% | 2 | ? | ? | 28µM* | -1%
CCOc1ccc(C(=O)N2CCCC2)cc1OC | -20% | 7 | 36 | 3% | 28µM* | 2%
O=C(C1CCCN(Cc2cccnc2)C1)N1CCCCC1 (centres undefined) | 5µM* | 5 | -82* | 16% | . | .
CCc1cccc2c(C(=O)COC(=O)c3ccc([N+](=O)[O-])s3)c[nH]c12 | 13µM* | . | 7 | -6% | -12% | 1%
Nc1ncnc2c1nc(Br)n2C1O[C@H]2COP(=O)(O)O[C@@H]2C1O (some centres undefined) | 3% | . | . | ? | -6% | -1%
O=C(COc1ccccc1)Nc1ccc(S(=O)(=O)N2CCCCCC2)cc1 | -11% | 2 | 3 | -12% | -16% | -4%
COc1ccc(C2C(=O)N(C3CCC(C)CC3)CC(=O)N2Cc2ccc(C)cc2)cc1OC (centres undefined) | . | . | . | -2%[46 µM] | . | .
COc1ccc2c(c1)O[C@@H](c1cccc(C(F)(F)F)c1)[C@H](OC(=O)NC1CCCC1)C2=O | -7% | . | . | . | -12% | 1%
COC(=O)[C@H](C)NC(=O)C/C=C\[C@@H](C)CO | 8%[13.5 µM] | . | . | . | . | .
CCCc1nc2ccccc2n2c(-c3ccc(C)cc3)c3c(=O)n(C)c(=O)n(C)c3c12 | . | 4 | . | . | . | .
Cc1ccc(NC(=O)c2cc(C)n(-c3ccccc3)c2C)cc1 | ? | 5 | ? | ? | 20µM* | -16%
CCOc1cc(/C=N/NC(=O)c2cccc([N+](=O)[O-])c2)ccc1OS(=O)(=O)c1ccccc1 | ? | 8 | 41 | -4% | -8% | 0%
O=C(O)C=Cc1ccc(Cn2ccnc2)cc1 | -37% | 0 | . | . | -11% | 1%
O=C(/C=C/c1ccc(Br)cc1)c1ccc(NC2=NCCCS2)cc1 | 12% | . | -93* | ? | 8.9µM* | -11%
O=C(CC1Sc2ccccc2NC1=O)Nc1cccnc1 (centres undefined) | 5% | . | 51 | -2% | -6% | 4%
SMILES | ALDH1A1 inh | IMPase cell inh | PNC inhibitor | LMNA splice mod | HPGD block | Luc counter
Cc1ccc(-c2nnn(CC(=O)Nc3ccccc3-c3ccccc3)n2)c(-n2cnnn2)c1 | 25µM* | 6 | -9 | -3% | -8% | 1%
CN(C)c1ccc(CNC(=O)C2CCN(Cc3cc4ccccc4n3Cc3ccccc3)CC2)cc1 | . | . | . | -8%[46 µM] | . | .
Cc1cc(/C=N/NC(N)=S)c(C)n1-c1cccc(Cl)c1 | 25µM* | . | . | 1%[46 µM] | . | 2%
COc1cccc(-c2cnc(NCc3cc(Cl)ccc3O)n2C)c1 | ? | 15 | 12 | ? | -26% | 12%
COc1ccc(OC)c2sc(N(Cc3cccnc3)C(=O)c3ccc(C(C)=O)cc3)nc12 | . | . | . | -10%[46 µM] | . | .
CN1CCN(C(=O)c2cccc(COc3cc(Cl)ccc3Cl)c2)CC1 | 10µM* | -12 | 30 | 9% | -7% | 3%
CCOc1ccccc1-n1c(SCC(N)=O)nc2ccccc2c1=O | 9% | 2 | -106* | 0% | -5% | 0%
CCOC(=O)C1CCN(C(=O)COc2cccc(C)c2)CC1 | -6% | -7 | -85* | -13% | -11% | -3%
CCOc1ccccc1CNS(=O)(=O)c1ccc2[nH]c(=O)sc2c1 | ? | 6 | -107* | ? | -22% | 8%
CC(=O)OC[C@@H]1O[C@@H](O/N=C2/C[C@@H](O)[C@@H](O)[C@@H]3[C@@H]4C(=O)N(C(C)(C)C)C(=O)[C@H]4CC[C@@H]23)[C@H](OC(C)=O)[C@H](OC(C)=O)[C@@H]1OC(C)=O | 4%[13.5 µM] | . | . | . | . | .
C=CCNC(=O)c1cc(Cl)ccc1[N+](=O)[O-] | 6% | . | 9 | -6% | -10% | -3%
COc1ccc(CNC(=O)c2ccc(N3CCOCC3)c([N+](=O)[O-])c2)cc1 | 3% | . | . | . | . | 0%
O=C(CCN1CCN(c2ccccc2F)CC1)c1ccc(Br)cc1 | ? | 0 | ? | ? | . | .
Cc1cccc2c(=O)cc(CSc3ccccc3NC(=O)C(C)(C)C)[nH]c12 | . | . | . | -14%[46 µM] | . | .
COc1ccc(S(=O)(=O)n2nc(C)c(S(=O)(=O)N3CCCCCC3)c2C)cc1C | . | . | . | 12%[46 µM] | . | .
OC[C@@H]1O[C@H](O)[C@@H](Cl)[C@H](O)[C@@H]1O | . | 6 | . | . | . | .
CC(=O)/C(=C\c1ccccc1)CC(=O)O | 4% | . | . | -2% | -9% | 1%
COc1ccc(N2CCCn3c2nc2c3c(=O)n(CCc3ccccc3)c(=O)n2C)cc1 | ? | -3 | 5 | 0% | -19% | -1%
Cc1ccc(C)c(NC(=O)CSc2nccn2-c2cccc(C)c2C)c1 | . | . | . | -23%[46 µM] | . | .
COc1ccc2c(c1)C(c1ccccc1C)CC(=O)O2 (centres undefined) | 32µM* | . | . | . | ? | -11%[39.9 µM]
O=C(CCn1nc(-c2ccccc2)c2ccccc2c1=O)N1CCN(c2ccccc2)CC1 | 22µM* | 3 | -23 | -4% | -11% | -1%
CCc1nc2nc(C)cc(Nc3ccc(OC)cc3OC)n2n1 | . | 7 | . | . | . | .
Cc1cccc(N2C(S)=C(C#N)C(=O)NC2c2ccco2)c1 (centres undefined) | -7% | . | . | . | . | 0%
C=C(C)C1Cc2nc(N)nc(C)c2C1 (centres undefined) | ? | 7 | -7 | 5% | ? | -7%
CC1(C)CC(NC(=O)c2coc(=O)c(Br)c2)CC(C)(C)N1 | ? | -5 | -100* | 28% | -14% | 11%
CC1(C)CC(=O)C(C(c2ccncc2)C2C(=O)CC(C)(C)CC2=O)C(=O)C1 | -8% | -5 | -87* | 1% | 2% | -3%
Cc1ccc2nsnc2c1S(=O)(=O)N(Cc1ccco1)Cc1cc2cccc(C)c2[nH]c1=O | ? | ? | 8 | -6% | -15% | -6%
